Bioassay records from PubChem BioAssay.
CYP2C19 inhib = blocks human cytochrome P450 2C19; actives 21% (n = 96,000); CYP2C19 Supersomes, luciferin-H EGE luminescence, 30 min; inhibition, % at 5 µM;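 active = CYP2C19 inhibition above a set limit at 5 µM in the primary screen, cut at about 50% in these data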;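 note: plate controls were negative control wells for no effect and 2.5 mM tranylcypromine positive control for full effect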
sEH activator = activators of human soluble epoxide hydrolase; activation, % at 2 µM; AID 717; P34913; purified human sEH enzymatic activity, activator screen; actives 0.04% (n = 91,000); in the data active = activation above about 37%
Target sequence (P34913 whole entry, looked up): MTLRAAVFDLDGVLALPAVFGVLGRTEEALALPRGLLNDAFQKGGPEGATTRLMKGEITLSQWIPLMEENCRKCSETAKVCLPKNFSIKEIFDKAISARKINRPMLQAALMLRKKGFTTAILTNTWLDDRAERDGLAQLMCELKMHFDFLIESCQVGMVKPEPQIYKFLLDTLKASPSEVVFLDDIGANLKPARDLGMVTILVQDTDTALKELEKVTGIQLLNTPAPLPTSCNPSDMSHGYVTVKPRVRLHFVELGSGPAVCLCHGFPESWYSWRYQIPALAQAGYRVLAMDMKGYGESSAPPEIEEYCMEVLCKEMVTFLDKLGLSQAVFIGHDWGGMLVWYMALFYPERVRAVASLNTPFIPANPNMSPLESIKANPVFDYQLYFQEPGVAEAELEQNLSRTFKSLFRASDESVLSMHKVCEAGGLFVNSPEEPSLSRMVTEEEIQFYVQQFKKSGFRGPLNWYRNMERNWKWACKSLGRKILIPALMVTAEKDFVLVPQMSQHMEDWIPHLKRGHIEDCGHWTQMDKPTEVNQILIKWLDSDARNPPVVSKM
CYP2C9 activ = CYP2C9 (human) activation; P11712; recombinant CYP2C9, luciferin-H conversion, luminescence; hits give high values; factor 1 = untreated enzyme, 0 = blocked; activation factor at 5 µM; actives 1.4% (n = 96,000); AID 1024;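 active = activation factor of 2 or more for CYP2C9 at a 5 µM dose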;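 note: 0 = sulfaphenazole-blocked wells and 1 = vehicle-only wells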
CYP2C9 inh = blocks human cytochrome P450 2C9; P11712; AID 777; actives 20% (n = 96,000); CYP2C9 Supersomes, luciferin-H conversion, luminescence; inhibition, % at 5 µM;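 active = blocking of liver enzyme CYP2C9 beyond about 50% at 5 µM, limit read from the data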
CYP2C19 activ = increases human CYP2C19 enzyme activity; 96,000 tested, under 10 active; AID 1025; activation factor at 5 µM; P33261; recombinant CYP2C19, luciferin-H EGE luminescence; hits give high values; 0 = fully inhibited enzyme, 1 = untreated enzyme;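 active = activation factor of at least 2 at 5 µM in the primary screen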;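 note: 0 = wells with 2.5 mM tranylcypromine and 1 = vehicle-only wells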
sEH inhibitor = blocks human soluble epoxide hydrolase activity; inhibition, % at 2 µM; AID 707; actives 0.34% (n = 91,000); recombinant human sEH enzymatic activity assay; in the data active = inhibition above about 80%
* hit, by the source's call; . = no result given. Compounds with a hit are over-represented: about 27% of the library has one in this group of screens.

SMILES	CYP2C19 inhib	sEH activator	CYP2C9 activ	CYP2C9 inh	CYP2C19 activ	sEH inhibitor
Cn1c(CCNC(=O)c2ccc(Cl)cc2)n[nH]c1=S	-2.4	15.2	1.1	-5.7	1	-15.3
Cc1cccc(N2CCN(C(=O)c3ccc4ncsc4c3)CC2)c1C	66.1*	-2.0	0.7	28.1	0.3	0.0
Oc1ccccc1/C=N/Nc1nccnc1Cl	72.4*	-4.1	0.6	42.6	0.3	2.7
COc1ccc(C(c2c(O)cc(C)oc2=O)c2c(O)cc(C)oc2=O)cc1	7.0	7.3	0.7	34.8	0.9	-4.4
CCCn1c(NC(=O)c2cccc(S(=O)(=O)N3CCCC3)c2)nc2ccccc21	36.9	.	0.6	39.5	0.6	.
O=C(Nc1cccnc1)C1CCCN(S(=O)(=O)c2cccc3nsnc23)C1 (stereo unspecified)	68.7*	-5.8	0.3	69.6*	0.3	7.1
COc1ccc(Cl)cc1NC(=O)CN1CCC(n2nnc3cc(C)ccc32)CC1	93.7*	3.0	1.3	-28.7	0.1	-2.5
COc1ccc(-c2csc(C3=C(O)CN(Cc4ccc(S(N)(=O)=O)cc4)C3=N)n2)cc1OC	25.7	7.1	1	4.6	0.7	-7.5
O=C(CSc1ccccc1)Nc1cccnc1	42.5	-2.3	0.9	7.1	0.6	-3.1
Cc1ccc(N2C(=O)CSC2c2cccnc2)cc1F (stereo unspecified)	11.6	-2.2	1.1	-6.2	0.9	0.1
CN(CC(=O)NCc1ccco1)S(=O)(=O)c1ccc2c(c1)n(C)c(=O)c(=O)n2C	-9.7	.	1	2.0	1.1	.
CCOC(=O)C(C)Sc1nnc(-c2c[nH]c3ccccc23)n1C (stereo unspecified)	40.2	16.0	0.9	5.4	0.6	-17.5
O=C(c1ccc(F)cc1)C1CCN(C(=O)NC2CCCCC2)CC1	37.5	-23.5	0.8	23.9	0.6	23.3
CCOC(=O)c1cnc(SC)nc1Oc1cccc(NS(=O)(=O)c2ccc(F)cc2)c1	25.6	-15.5	0.2	76.9*	0.7	15.7
Cn1c(SCC(=O)NCc2ccc(F)cc2)nc2ccccc21	30.2	-2.0	3.1*	-214.3	0.7	0.7
O=C(O)c1cn(C2CC2)c2cc(N3CCOCC3)c(F)cc2c1=O	.	-1.8	.	.	.	6.8
CCOC(=O)C(/C=C(\C#N)C(=O)OCC)=C(/N)N1CCN(c2c(C)cccc2C)CC1	16.2	-18.2	1.1	-10.4	0.8	20.7
CCN(c1cccc(C)c1)S(=O)(=O)c1ccc2[nH]c(=O)c(=O)[nH]c2c1	32.4	-5.8	0.3	68.7*	0.7	6.9
c1ccc(-c2cn3nc4c(nc3n2)CCCC4)cc1	80.8*	1.5	0.7	28.7	0.2	-7.4
Cn1c(=O)n(Cc2ccccc2)c(=O)c2c1nc1n2CCS1	57.0*	10.7	0.1	85.1*	0.4	-12.4
O=c1c(-c2ccnn2-c2ccc(F)cc2)cnc2n1CCS2	78.8*	-1.0	0.9	8.4	0.2	1.0
Cc1ccc(C(C(=O)NCc2ccco2)N(C(=O)CNC(=O)c2cccs2)c2ccc(C)cc2C)cc1 (stereo unspecified)	12.6	15.6	0.8	15.2	0.9	-12.9
O=[N+]([O-])c1cc(C(F)(F)F)ccc1N1CCN(S(=O)(=O)c2ccc3ccccc3c2)CC1	57.5*	9.3	1.1	-14.2	0.4	-4.9
COc1ccc(CNC(=O)CCOc2ccc(C(C)(C)C)cc2)cc1	14.0	-29.8	0.6	41.2	0.9	30.0
Cc1noc(C)c1COC(=O)CCCc1nc2ccccc2s1	40.8	1.3	0.5	51.2*	0.6	-3.2
SMILES	CYP2C19 inhib	sEH activator	CYP2C9 activ	CYP2C9 inh	CYP2C19 activ	sEH inhibitor
O=C(NCCNc1ccc([N+](=O)[O-])cc1)c1ccccc1Br	41.1	-1.5	0.6	43.9	0.6	2.0
O=C(/C=C/c1ccccc1)NC(=S)NNC(=O)c1cccnc1	0.9	-1.9	0.5	50.6*	1	0.7
CN1C(=O)CC(N2CCN(c3ccc(Cl)c(Cl)c3)CC2)C1=O (stereo unspecified)	47.2	4.4	0.8	17.0	0.5	-4.9
Cc1nc2c(C(=O)N3CCCCC3)cnn2c(C)c1Cc1ccccc1F	78.7*	7.3	0.9	9.8	0.2	-10.7
CC(C)c1ccc(C2CC(=O)N3CN(Cc4ccco4)CSC3=C2C#N)cc1 (stereo unspecified)	28.2	-13.0	0.3	72.7*	0.7	12.1
CC1CCCCN1C(=O)Cn1c(=O)n(C2CCCCC2)c(=O)c2ccccc21 (stereo unspecified)	5.3	.	0.7	29.9	0.9	.
N#Cc1ccccc1NC(=O)CSc1nnc(-c2ccccc2)n1-c1ccccc1	35.8	3.0	0.2	78.0*	0.6	-1.5
COC(=O)c1cc(NC(=O)C23CCC(C)(C(=O)O2)C3(C)C)cc(C(=O)OC)c1 (stereo unspecified)	-1.3	3.9	0.9	12.7	1	-4.7
CC(C)=CC1C=C(C)C(C)C2C(=O)NNC(=O)C12 (stereo unspecified)	51.4*	-8.4	0.9	10.7	0.5	5.8
CCOC(=O)COc1ccc(S(=O)(=O)N2CCN(c3ccc(F)cc3)CC2)cc1	22.4	0.7	0.5	50.5*	0.8	1.4
O=C(CSCc1cccc(Cl)c1)N1CCN(Cc2ccc3c(c2)OCO3)CC1	31.4	-18.2	0.8	16.0	0.7	16.7
CC(C)(C)c1ccc(OCCC(=O)NC2=NCCS2)cc1	12.2	-5.1	1.1	-11.2	0.9	3.1
O=C(NCCc1c[nH]c2ccccc12)C1CCC(Cn2c(=S)[nH]c3ccccc3c2=O)CC1 (stereo unspecified)	99.9*	-94.7	0	97.8*	0	94.8*
O=C(CSc1nc2ccccc2o1)N1CCN(C(=O)c2ccco2)CC1	38.6	4.2	0.6	38.4	0.6	-8.8
COC(=O)c1[nH]c2ccc(C)cc2c1NC(=O)CCN1CCN(Cc2ccc3c(c2)OCO3)CC1	37.0	.	0.8	17.8	0.6	.
CCOC(=O)N1CCN(c2nc(SC)nc3sc4c(c23)CC(C)(C)OC4)CC1	87.0*	.	0.2	81.4*	0.1	.
COc1ccccc1NC(=O)c1sc2nc(Cc3ccccc3)cc(C(F)(F)F)c2c1N	20.6	10.8	0.8	22.4	0.8	-7.4
COc1ccc(OC)c(S(=O)(=O)Nc2cccnc2)c1	26.4	-1.3	1	1.1	0.7	3.6
O=C(CSc1nnnn1C1CCCC1)N1CCCc2ccccc21	91.0*	7.6	1.1	-7.8	0.1	-7.1
O=C(c1ccccc1CCc1ccccc1)N1CCOCC1	39.7	-3.0	1.1	-11.3	0.6	6.6
Cc1ccccc1-n1nnnc1SCc1ncc(-c2ccccc2)o1	30.6	.	0.2	81.8*	0.7	.
NC(=O)c1oc2ccccc2c1NC(=O)C1CCCCC1	0.6	.	2.7*	-171.9	1	.
CC(=O)Nc1ccc(S(=O)(=O)NNC(=O)c2cccc3ccccc23)cc1	32.6	4.2	0.4	61.8*	0.7	-2.7
